# Article PMC5540273 (PLoS ONE, 2017)
# System: ABL2
# Settings: concentration: 1 μM,replicates: in singlicate; n = 1
# 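Note: KINOMEscan kinase panel screen.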
row,SMILES,%Inh
1,CCn1c(-c2nonc2N)nc2cncc(CNC3CCNCC3)c21.Cl [SB-747651],13%
2,Cc1ccc(C(=O)Nc2ccc(Oc3ccc4nc(NC(=O)C5CC5)cn4c3)c(F)c2)c(=O)n1-c1ccccc1,83%
3,Cl.c1ccc(Oc2ccc(Nc3ccnc4cc(-c5ccc(CN6CCNCC6)o5)ccc34)cc2)nc1 [GW567142],42%
4,Nc1nccc(-c2ccc3c(N)n[nH]c3c2)n1 [GSK1034945],9%
5,O=C(Nc1cccc(C(F)(F)F)c1)c1cccc(Oc2ccc3nccn3n2)c1,76%
6,CCNCC(Cc1ccccc1)NC(=O)c1cc(Br)c(-c2ccnc3[nH]ccc23)s1.Cl.Cl (centres unmarked) [GSK1383280],19%
7,Cl.Nc1n[nH]c2cc(-c3ccccn3)ccc12 [GSK2189892],0%
8,O=C1NCCc2[nH]c(-c3ccncc3)cc21,0%
9,CS(=O)c1ccc(-c2coc3ccc(-c4n[nH]c(=O)o4)cc23)cc1 (centres unmarked),0%
10,Cc1ccn2nc(-c3ccc(F)cc3)c(-c3ccncc3)c2c1.Cl [GW457859],0%
11,Cn1ccc2ncnc(Oc3ccc(NC(=O)Nc4cnn(C(C)(C)C)c4)c(Cl)c3)c21,11%
12,Cn1ccc2ncnc(Oc3ccc(NC(=O)Nc4cccc(C(F)(F)F)c4)c(F)c3)c21,29%
13,COc1cc2ncn(-c3cc(OCC4CCCCC4)c(C(N)=O)s3)c2cc1OC [GSK204559],14%
14,COC(=O)Nc1nc2cc(Oc3ccc(NC(=O)Nc4cc(C(F)(F)F)ccc4Cl)cc3)ccc2[nH]1.Cl [GW697465],89%
15,N#Cc1cccc(C(=O)NC2CCN(c3ccnc(Nc4ccc(F)cc4)n3)C2)c1 (centres unmarked) [GSK1379708],4%
16,CN(c1cccc(CNc2nc(Nc3ccc4c(c3)CC(=O)N4)ncc2C(F)(F)F)c1)S(C)(=O)=O,16%
17,CNC(=O)c1ccccc1Nc1nc(Nc2cccc(CS(C)(=O)=O)c2)ncc1C.O=CO [GSK1520489],99.4%
18,C[C@@H](Oc1cc(-n2cnc3cc(-c4cnn(C)c4)ccc32)sc1C(N)=O)c1ccccc1Cl [GSK580432],63%
19,COc1cc2c(Nc3ccc(NC(=O)c4ccccc4)cc3)ncnc2cc1OCCCN1CCOCC1 [GSK301329],20%
20,CC(C)S(=O)(=O)N1CCN(Cc2ccc3c(c2)nc(NC(=O)c2ccsc2)n3C[C@H](O)c2ccccc2)CC1 [GW635815],22%
21,CC(=O)Nc1nc2cnc(Nc3cc(NC(=O)c4cccc(CC(C)(C)C#N)c4)ccc3C)nc2s1,61%
22,Cc1nnc(-c2ccc3occ(-c4ccc(S(C)=O)cc4)c3n2)o1 (centres unmarked),16%
23,Cc1n[nH]c2cc(Nc3ccnc(Nc4cccc(CN5CCOCC5)c4)n3)ccc12 [GW682569],23%
24,Cl.Cl.NC[C@H](CC1CCCCC1)NC(=O)c1ccc(-c2ccnc3[nH]ccc23)s1 [GSK1581428],8%
25,COc1cccc(CNC(=O)NC2CCN(c3ccnc(Nc4cc(OC)c(OC)c(OC)c4)n3)C2)c1 (centres unmarked) [GSK1379765],20%

# System: ACVR1B
# Settings: concentration: 1 μM,replicates: in singlicate; n = 1
row,SMILES,%Inh
1,CN1CCN(CCNc2nc3cc(Oc4ccc(NC(=O)Nc5cc(C(F)(F)F)ccc5F)cc4)ccc3[nH]2)CC1.Cl.Cl [GW768504],0%
2,COc1cccc(OC)c1C(=O)Nc1cccc(-c2nn3ccccc3c2-c2ccnc(Nc3cccc(F)c3)n2)c1 [GSK361065],15%
3,CC(=O)Nc1ccc(-c2cc3ncnc(SCC(=O)O)c3s2)cc1,2%
4,COC(=O)c1cccc(NC(=O)NC2CCN(c3ccnc(Nc4cc(OC)c(OC)c(OC)c4)n3)C2)c1 (centres unmarked) [GSK1379767],0%
5,NC(=O)Nc1sc(-c2ccc(F)cc2)cc1C(N)=O [GW789449],5%
6,CCOC(=O)N1CCC(n2cnc(-c3ccc(F)cc3)c2-c2ccnc(N)n2)CC1 [SB-219952],33%
7,C[C@@H]1CCN(C(=O)N2CCCC2)C[C@@H]1N(C)c1ncnc2[nH]ccc12,1%
8,COc1cccc(C2=C(Nc3cccc(Cl)c3)C(=O)NC2=O)c1 [SB-341556],0%
9,COC(=O)c1cccc(NC(=O)NC2CCN(c3ccnc(NCc4ccc(F)cc4)n3)CC2)c1 [GSK1379860],0%
10,O=C(Nc1ccc(Oc2ccc3nc(NC(=O)C4CC4)cn3n2)c(F)c1)c1cccn(-c2ccccc2)c1=O,0%
11,Cn1ccc2ncnc(Oc3ccc(NC(=O)Nc4cncc(C(F)(F)F)c4)c(Cl)c3)c21,0%
12,CSc1nccc(-c2c(-c3ccc(F)cc3)ncn2CCCN2CCOCC2)n1.Cl [SB-217146],0%
13,CCn1c(-c2nonc2N)nc2cncc(CNC3CCNCC3)c21.Cl [SB-747651],0%
14,Cc1ccc(C(=O)Nc2ccc(Oc3ccc4nc(NC(=O)C5CC5)cn4c3)c(F)c2)c(=O)n1-c1ccccc1,0%
15,Cl.c1ccc(Oc2ccc(Nc3ccnc4cc(-c5ccc(CN6CCNCC6)o5)ccc34)cc2)nc1 [GW567142],0%
16,Nc1nccc(-c2ccc3c(N)n[nH]c3c2)n1 [GSK1034945],0%
17,O=C(Nc1cccc(C(F)(F)F)c1)c1cccc(Oc2ccc3nccn3n2)c1,0%
18,CCNCC(Cc1ccccc1)NC(=O)c1cc(Br)c(-c2ccnc3[nH]ccc23)s1.Cl.Cl (centres unmarked) [GSK1383280],0%
19,Cl.Nc1n[nH]c2cc(-c3ccccn3)ccc12 [GSK2189892],0%

row,SMILES,%Inh
1,O=C1NCCc2[nH]c(-c3ccncc3)cc21,40%
2,CS(=O)c1ccc(-c2coc3ccc(-c4n[nH]c(=O)o4)cc23)cc1 (centres unmarked),14%
3,Cc1ccn2nc(-c3ccc(F)cc3)c(-c3ccncc3)c2c1.Cl [GW457859],0%
4,Cn1ccc2ncnc(Oc3ccc(NC(=O)Nc4cnn(C(C)(C)C)c4)c(Cl)c3)c21,2%
5,Cn1ccc2ncnc(Oc3ccc(NC(=O)Nc4cccc(C(F)(F)F)c4)c(F)c3)c21,0%
6,COc1cc2ncn(-c3cc(OCC4CCCCC4)c(C(N)=O)s3)c2cc1OC [GSK204559],0%
7,COC(=O)Nc1nc2cc(Oc3ccc(NC(=O)Nc4cc(C(F)(F)F)ccc4Cl)cc3)ccc2[nH]1.Cl [GW697465],0%
8,N#Cc1cccc(C(=O)NC2CCN(c3ccnc(Nc4ccc(F)cc4)n3)C2)c1 (centres unmarked) [GSK1379708],0%
9,CN(c1cccc(CNc2nc(Nc3ccc4c(c3)CC(=O)N4)ncc2C(F)(F)F)c1)S(C)(=O)=O,0%
10,CNC(=O)c1ccccc1Nc1nc(Nc2cccc(CS(C)(=O)=O)c2)ncc1C.O=CO [GSK1520489],71%
11,C[C@@H](Oc1cc(-n2cnc3cc(-c4cnn(C)c4)ccc32)sc1C(N)=O)c1ccccc1Cl [GSK580432],0%
12,COc1cc2c(Nc3ccc(NC(=O)c4ccccc4)cc3)ncnc2cc1OCCCN1CCOCC1 [GSK301329],0%
13,CC(C)S(=O)(=O)N1CCN(Cc2ccc3c(c2)nc(NC(=O)c2ccsc2)n3C[C@H](O)c2ccccc2)CC1 [GW635815],15%
14,CC(=O)Nc1nc2cnc(Nc3cc(NC(=O)c4cccc(CC(C)(C)C#N)c4)ccc3C)nc2s1,0%
15,Cc1nnc(-c2ccc3occ(-c4ccc(S(C)=O)cc4)c3n2)o1 (centres unmarked),0%
16,Cc1n[nH]c2cc(Nc3ccnc(Nc4cccc(CN5CCOCC5)c4)n3)ccc12 [GW682569],36%
17,Cl.Cl.NC[C@H](CC1CCCCC1)NC(=O)c1ccc(-c2ccnc3[nH]ccc23)s1 [GSK1581428],0%
18,COc1cccc(CNC(=O)NC2CCN(c3ccnc(Nc4cc(OC)c(OC)c(OC)c4)n3)C2)c1 (centres unmarked) [GSK1379765],0%
